The whole screen tested about 310,000 compounds, of which about 14,000 (4.5%) showed an effect of 50% or more. Effects have a minus sign here. What follows is part of a selection rich in strong results, with near analogues and random picks from the rest.
What follows are molecules tested against human ether-à-go-go-related gene (hERG) potassium channel (human, UniProt Q12809) (assay: primary screen, population patch clamp on CHO cells stably expressing hERG; higher = less effect of the substance).
human ether-à-go-go-related gene (hERG) potassium channel, sequence (Q12809 whole entry, looked up): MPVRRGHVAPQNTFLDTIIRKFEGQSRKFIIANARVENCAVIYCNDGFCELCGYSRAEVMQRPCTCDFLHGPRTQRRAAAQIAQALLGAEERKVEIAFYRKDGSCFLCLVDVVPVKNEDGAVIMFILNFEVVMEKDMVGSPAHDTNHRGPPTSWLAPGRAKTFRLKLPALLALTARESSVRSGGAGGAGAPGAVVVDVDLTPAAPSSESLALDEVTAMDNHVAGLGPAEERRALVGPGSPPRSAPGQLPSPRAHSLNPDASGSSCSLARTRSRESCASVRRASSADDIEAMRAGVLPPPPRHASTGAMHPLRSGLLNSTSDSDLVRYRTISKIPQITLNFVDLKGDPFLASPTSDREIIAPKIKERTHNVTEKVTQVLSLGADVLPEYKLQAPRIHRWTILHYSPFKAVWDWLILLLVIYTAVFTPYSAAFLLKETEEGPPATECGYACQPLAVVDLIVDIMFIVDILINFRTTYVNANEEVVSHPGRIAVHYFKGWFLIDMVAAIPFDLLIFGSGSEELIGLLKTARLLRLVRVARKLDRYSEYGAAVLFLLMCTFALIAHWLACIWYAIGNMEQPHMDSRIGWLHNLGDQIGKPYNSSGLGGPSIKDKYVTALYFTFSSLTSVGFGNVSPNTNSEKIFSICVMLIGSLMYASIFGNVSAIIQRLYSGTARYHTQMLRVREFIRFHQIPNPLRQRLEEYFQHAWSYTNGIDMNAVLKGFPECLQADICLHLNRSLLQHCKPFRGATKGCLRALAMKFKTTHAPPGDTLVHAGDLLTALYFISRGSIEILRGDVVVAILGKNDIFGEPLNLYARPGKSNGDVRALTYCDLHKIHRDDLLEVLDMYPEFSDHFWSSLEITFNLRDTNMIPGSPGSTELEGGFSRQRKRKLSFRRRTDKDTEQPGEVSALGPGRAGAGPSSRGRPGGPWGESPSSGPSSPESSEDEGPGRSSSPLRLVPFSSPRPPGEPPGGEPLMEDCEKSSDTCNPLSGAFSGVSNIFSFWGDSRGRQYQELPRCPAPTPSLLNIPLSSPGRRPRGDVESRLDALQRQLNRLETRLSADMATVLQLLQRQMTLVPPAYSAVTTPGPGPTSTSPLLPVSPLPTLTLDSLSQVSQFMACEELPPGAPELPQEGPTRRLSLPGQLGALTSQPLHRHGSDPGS
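Also: peak tail current of the secondary pulse compared with the same well before compound.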

SMILES	hERG current change (%, negative = inhibition) at 10uM
COc1ccccc1NC(=O)COc1cc(Br)c(CNCCCN2CCOCC2)cc1OC	-54.6%
CCCN(CC(=O)Nc1ccccc1C)C(=O)/C=C/c1ccc(OCC)c(OC)c1	-46.7%
COc1ccc(CN2C(=NC(=O)CCC3CCCC3)SC3CS(=O)(=O)CC32)cc1 (centres unmarked)	19.7%
CC(C)Cn1c(CN2CCN(C)C(CCO)C2)nc2ccccc21 (centres unmarked)	4.02%
O=C(NCCCn1ccnc1)c1cn(Cc2ccc(F)cc2)nn1	-9.7%
COc1ccc(CCNCC(=O)Nc2ccc(C(=O)N3CCCCC3)cc2)cc1.O=C(O)C(=O)O	4.75%
COc1cccc(CNc2nc(-c3cccnc3)nc3ccccc23)c1	-15.6%
COc1ccc(OCC(=O)N2CCN(CC3CC4C=CC3C4)CC2)cc1 (centres unmarked)	-26.6%
O=C(c1cc(COc2ccc(F)cc2F)on1)N1CCSCC1	-11.7%
O=C(CCCn1c(SCC(=O)NC2CCCCC2)nc2ccccc2c1=O)NCC1CCCO1 (centres unmarked)	-61.5%
c1ccc(C2CN3CCC2CC3)cc1 (centres unmarked)	-5.74%
O=C(C[n+]1ccccc1)N/N=C/c1ccc(Cl)cc1.[Cl-]	-5.76%
O=C(CCC(=O)c1ccc(F)cc1)OCc1nnc(-c2ccc([N+](=O)[O-])cc2)o1	-47%
O=C(Nc1ccc2c(c1)C(=O)OC2)c1ccc(C(F)(F)F)cc1	17.3%
O=C(COC(=O)c1cnccn1)c1cccc([N+](=O)[O-])c1	14.4%
O=C(CN1CCN(c2ccccc2F)CC1)NCc1ccccc1	-0.288%
CCn1cnc2cc(NCc3ccc(Cl)cc3)ccc21	-68%
Nc1[nH]n2c(=O)c3c(nc2c1N=Nc1ccccc1)CCCC3	-54.3%
CCn1nc(C(=O)NNC(=O)CCOc2cc(C)ccc2C)c2ccccc2c1=O	-77.6%
O=C(Nc1nnc(-c2ccccc2F)s1)Nc1ccccc1F	23.3%
NC(=O)CCCn1c(C(=O)c2cc(Cl)c(N)c(Cl)c2)c2ccc(C(F)(F)F)cc2[n+]1[O-]	-41.1%
O=C(Nc1nccs1)c1cc2sccc2n1Cc1ccc(Cl)cc1	-2.4%

SMILES	hERG current change (%, negative = inhibition) at 10uM
O=C(CS(=O)(=O)c1ccccc1)Nc1nc(-c2ccc(F)cc2)cs1	16.6%
COCCN1CC(=O)N2C(c3cccc(OC)c3)c3[nH]c4ccccc4c3C[C@H]2C1=O (some centres unmarked)	-38.6%
Oc1cccc(C2c3[nH]c4ccccc4c3CCN2Cc2ccc3c(c2)CCO3)c1 (centres unmarked)	9.6%
O=c1[nH]c(CN2CCN(C/C=C/c3ccccc3)CC2)nc2ccccc12	-65.2%
Clc1ccccc1CSc1nnc(-c2cccnc2)n1Cc1ccco1	-43.1%
CCc1nn(CC(=O)N2CCN(c3cc(C)ccc3C)CC2)c(=O)c2cc3occc3n12	13%
Cn1c(=O)[nH]c(=O)c2c1nc(CN1CCN(c3ccccc3F)CC1)n2CCCc1ccccc1	-33.7%
CN(C)C(=O)[C@@H]1C[C@H]1[C@@H](NC(=O)OCc1ccccc1)c1ccccc1	-64.2%
CCCNC(=O)c1onc(CS(=O)(=O)c2cccc(OC)c2)c1C(=O)NCCC	-12.5%
COc1ccc(OC)c(/C=N/NC(=O)c2cnccn2)c1	1.45%
CCOc1ccc(NC(=O)CN(C)C(=O)c2cccnc2Sc2ccc(Cl)cc2)cc1OCC	-52.4%
Cc1cccc(C)c1NC(=O)CN(C)C(=O)c1ccc(-c2cccc(C(F)(F)F)c2)o1	-12.5%
O=C(CNC(=O)c1ccc(S(=O)(=O)N2CCCC2)cc1)N/N=C/c1ccc(Cl)cc1Cl	-3.34%
Cc1ccc2nc(-c3cccc(Br)c3)cc(C(=O)NC3CC3)c2c1	13.7%
O=C(CCN1C(=O)c2cccc3cccc(c23)C1=O)NCc1cccnc1	-16.7%
Cl.O=C1c2cccc3cccc(c23)C(=O)N1CC1CCN(CC(O)COc2ccc3ccccc3c2)CC1 (centres unmarked)	-46.1%
Cc1nnc(C)c2c(C)n(Cc3ccc4c(c3)OCO4)c(C)c12	-71.4%
CCOC(=O)/C(C#N)=C/c1ccc(N2CCN(C)CC2)cc1	-27.8%
O=C(CSc1nc2[nH]ncc2c(=O)[nH]1)NCCc1ccccc1	26.9%
O=C1c2ccccc2C2(c3ccccc3)NCCN12 (centres unmarked)	5.86%
COCc1c(C(=O)N/N=C(\C)c2ccncc2)nnn1-c1nonc1N	7.11%
CCOC(=O)Cc1nnc(NC(=O)CSc2ccccc2)s1	7.53%

SMILES	hERG current change (%, negative = inhibition) at 10uM
O=C(N/N=C/c1ccncc1)c1ccc(OCc2ccccc2)cc1	-0.12%
Br.CCCn1c(=N)n(CC(=O)OCC)c2ccccc21	-4.66%
O=C(NNS(=O)(=O)c1ccc(C(F)(F)F)cc1)c1cnn(-c2ccccc2)c1C(F)(F)F	11.5%
COc1ccccc1/C=C/C1=NC(=C\C=C/c2ccccc2)/C(=O)O1	3.98%
O=C(CN1CCN(C(=O)c2cccc(S(=O)(=O)N3CCCC3)c2)CC1)Nc1ccccc1Cl	-66.8%
O=C(c1ccc(O)cc1)c1ccc(C(=O)O)c(C(=O)O)c1	23.2%
CC(=O)c1ccc(OCCCC(=O)N2CCN(S(=O)(=O)c3ccc(C)cc3C)CC2)cc1	-40.8%
CCOC(=O)c1[nH]c2ccc(Br)cc2c1NC(=O)CCN1CCN(C(=O)OCC)CC1	-44%
CCCCN(CCCC)S(=O)(=O)c1ccc(NC(=O)CN2CCOCC2)cc1	-53.6%
CCC(=O)Nc1ncc2c(n1)CC(c1ccco1)CC2=O (centres unmarked)	7.92%
COc1ccc(N2CCN(C(=O)CCC(=O)NNc3nc4ccccc4c4nc(C)nn34)CC2)cc1	-29.1%
CCOC(=O)c1ccc(NC(=O)c2sc3nc4n(c(=O)c3c2C)CCC4)cc1	8.82%
O=C(c1cc(-c2ccc(Cl)cc2)nc2ccccc12)N1CCOCC1	-68.8%
O=C(COc1ccccc1)N(Cc1ccco1)C1CCS(=O)(=O)C1 (centres unmarked)	-11.5%
COc1ccc(-n2c(C)nc3sc4c(c3c2=O)CCCC4)cc1	-20.3%
COc1ccccc1N(C(=O)c1ccco1)C(C(=O)NC1CCCC1)c1cccnc1 (centres unmarked)	-0.441%
O=c1[nH]c(CN2CCOCC2)nc2ccccc12	0.449%
Cc1cc(Br)cc(C)c1NC(=O)c1ccc(C#N)cc1F	-21.2%
O=C(CCNNC(=O)c1ccncc1)NCc1ccccc1	9.98%
CC1CCCN(c2nc3c(c(=O)n(C)c(=O)n3C)n2Cc2ccccc2)C1 (centres unmarked)	-40.9%
O=C(c1ccc(N2CCN(C(=O)c3cccc(F)c3)CC2)cc1)c1cccc(F)c1	-12.5%
Cc1ccc(CN2CCN(Cc3cnc(N4CCOCC4)s3)CC2CCO)cc1 (centres unmarked)	-46.7%

SMILES	hERG current change (%, negative = inhibition) at 10uM
Oc1ccc(-c2nnc(Nc3cccc(O)c3)c3ccccc23)cc1	-7.99%
O=C(C1CCN(S(=O)(=O)c2cccc3nsnc23)CC1)N1CCCCC1	2.03%
CCc1cc(=O)oc2cc(C)cc(OC(C)C(=O)NC3CCN(Cc4ccccc4)CC3)c12 (centres unmarked)	-32.8%
COc1ccc(C(=O)NC2CC2)cc1OC1CCN(C/C=C/c2ccccc2)CC1	-79.9%
O=C(CNC(=O)c1ccc(OC(F)F)cc1)NCC1CCCO1 (centres unmarked)	2.87%
CCOc1ccc(NC(=O)CN(C)C(=O)c2ccccc2Cc2ccccc2)cc1OCC	-14%
CCOc1ccc2nc(N(CCN(C)C)C(=O)/C=C/c3cccs3)sc2c1.Cl	4.24%
Clc1cc(Br)ccc1OCCOCCN1CCCC1.O=C(O)C(=O)O	-57.1%
CCOc1ccccc1N(C)S(=O)(=O)c1ccc2c(c1)CC(C)N2C(=O)C1CC1 (centres unmarked)	9.49%
OC(CNCc1ccc(Cl)cc1)(c1ccccc1)c1ccc(F)cc1 (centres unmarked)	-4.52%
Br.CCCN(CCC)C1CCc2cccc(O)c2C1 (centres unmarked)	-10.6%
CN(C)c1ccc(/C=C/c2ccc3ccccc3[n+]2C)cc1.[I-]	-59.9%
COc1ccc(C(O)P(=O)(OC2CCCCC2)c2ccc(N(C)C)cc2)cc1OC (centres unmarked)	-7.44%
CCOC(=O)N1CCC(N2Cc3cccc(C(=O)NCc4ccc5c(c4)OCO5)c3C2=O)CC1	-19.5%
CN(C)c1ccc2c(O)cc(=O)n(C)c2c1	6.76%
O=C(CNC(=O)c1cccc(Br)c1)NCCc1nc2ccccc2[nH]1	5.59%
CCOC(=O)N1CCN(C(=O)c2ccc(OC(C)=O)cc2)CC1	16%
CCOc1ccc(NC(=O)NCC2CCN(c3ccc(OC)cc3)C2)cc1 (centres unmarked)	-7.35%
O=c1c2ccccc2nc(SCc2ccc([N+](=O)[O-])cc2)n1CCCO	-57.9%
CCOC(=O)c1[nH]cnc1C(=O)Nc1ccc([N+](=O)[O-])cc1	4.57%

Source: PMC4336329 (PLoS ONE, 2015)
